The values below come from PubChem BioAssay (NCATS).

Values without a mark were called inactive. Inconclusive results are not listed. The source made the active and inactive calls. Unless noted, the call rests on the fitted dose curve; in most records, active means well fitted curve in the direction sought with a large enough effect; inconclusive means small, poorly fitted or top-dose-only effect, or another doubt; inactive means no such curve, though single readings can be large; an effect the other way counts as inactive or inconclusive.

The target in experiment [1] is Lysosomal acid glucosylceramidase (Homo sapiens) (UniProt P04062). Description: Glucocerebrosidase-p2 (AID 348; in the data active means potency below about 10 µM; further: potency means the concentration at half of the fitted maximal effect). Conditions: purified GBA, blue fluorogenic substrate, 40 min. The gist of the method:
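Compounds titrated from 0.6 nM upwards against 0.2 nM enzyme in pH 5.9 citric acid/KH2PO4, taurocholate, tween-20; blue fluorogenic substrate 80 uM, 40 min room temperature, stopped and read Ex 365/Em 440 for AC50.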

Experiment [2] in a line: NFAT Signaling Pathway (AID 444; active means well fitted curve in either direction with a large enough effect, not every such curve was filed as active;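 further: carbachol stimulus at about its EC50 of 1 µM final; on the % scale 0 is the no-effect control and ±100 the full control effect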). Conditions: Jurkat NFAT-bla M1, carbachol, beta-lactamase ratio, 5 h; at 7.69 µM (top of the series) unless noted. In a few lines:
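Read-out: CCF4 FRET ratio (460 nm/530 nm) after 1 h RT dye loading, used for %activity and AC50 from titration series. Cells: Jurkat NFAT-β-lactamase/M1 line, treated with compound plus 1 uM carbachol for 5 h, 37 °C.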

A short description of experiment [3]: Stat Signaling Pathway (AID 446; active means well fitted curve in either direction with a large enough effect, not every such curve was filed as active;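 further: ME-180 cervical cancer cells given 40 pM IL-6 alongside compound; SIE-controlled beta-lactamase reporter measured as 460/530 nm FRET emission ratio; on the % scale 0 is the no-effect control and ±100 the full control effect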). The conditions noted are these: ME-180 SIE beta-lactamase reporter, IL-6 stimulated, 5 h; at 7.69 µM (top of the series) unless noted. In a few lines: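 IL-6/STAT signaling read in ME-180 cells via an SIE beta-lactamase reporter. Stimulus was 40 pM IL-6 (its AC50) for 5 hrs, so both activation and inhibition register.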
The target of experiment [4] is Glucocorticoid receptor (Homo sapiens) (UniProt P04150). As to the kind of experiment: GR-GFP Redistribution (AID 450;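 active means compounds whose dose series gives a full or clear partial fitted curve of increased nuclear translocation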; further: potency means the concentration at half of the fitted maximal effect). Conditions: U2OS GR-GFP nuclear translocation, laser cytometry, 2 h.
Chain of Glucocorticoid receptor (Homo sapiens) (P04150 whole entry, looked up, the tested form may be a part): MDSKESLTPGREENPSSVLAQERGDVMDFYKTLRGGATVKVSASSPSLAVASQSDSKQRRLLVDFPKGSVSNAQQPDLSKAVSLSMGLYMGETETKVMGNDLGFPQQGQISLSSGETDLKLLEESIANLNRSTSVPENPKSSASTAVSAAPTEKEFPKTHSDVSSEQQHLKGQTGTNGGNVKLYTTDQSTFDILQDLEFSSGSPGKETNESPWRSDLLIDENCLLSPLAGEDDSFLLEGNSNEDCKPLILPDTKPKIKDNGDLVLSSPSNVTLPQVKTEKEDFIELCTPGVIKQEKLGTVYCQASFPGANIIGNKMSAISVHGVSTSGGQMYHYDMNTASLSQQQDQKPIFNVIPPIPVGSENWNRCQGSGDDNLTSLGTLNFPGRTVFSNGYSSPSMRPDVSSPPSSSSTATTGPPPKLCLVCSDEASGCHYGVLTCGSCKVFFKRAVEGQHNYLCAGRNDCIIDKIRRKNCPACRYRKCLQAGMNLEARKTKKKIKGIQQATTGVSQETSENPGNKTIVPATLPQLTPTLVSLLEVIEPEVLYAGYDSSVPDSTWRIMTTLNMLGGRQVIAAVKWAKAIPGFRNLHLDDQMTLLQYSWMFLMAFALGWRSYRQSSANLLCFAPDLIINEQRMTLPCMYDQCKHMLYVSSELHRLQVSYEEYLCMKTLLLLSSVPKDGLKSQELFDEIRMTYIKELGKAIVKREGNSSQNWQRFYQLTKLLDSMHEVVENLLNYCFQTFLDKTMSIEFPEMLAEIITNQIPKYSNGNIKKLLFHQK
For experiment [5] the target is unchanged. Description: GR-EFC Redistribution (AID 451; calls by dose curve; further: potency means the concentration at half of the fitted maximal effect). The conditions noted are these: CHO-K1 GR-EFC translocation, beta-gal luminescence, 2 h. In a few lines: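 Translocation of GR-ED fusion to nuclear EA restores b-gal, read by luminescence after 1 h room-temperature detection. Engineered CHO-K1 biosensor cells, 1,000/well, exposed 2 h at 37 C to titrations up to 46 uM final.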

Experiment [6] deals with Mitogen-activated protein kinase 10 (Mus musculus) (UniProt Q61831). Description: JNK3 AlphaScreen Assay (AID 530; active means well fitted curve in either direction with a large enough effect, not every such curve was filed as active;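 further: kinase came from lysate of stimulated human HepG2 cells; signal reports phosphorylation of biotinylated GST-cJun 1-79 at Ser73 with 10 µM ATP; on the % scale 0 is the no-effect control and ±100 the full control effect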). The conditions noted are these: JNK3 lysate, c-Jun phosphorylation; series mostly up to 57.1 µM. In a few lines: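 Compound titrations were preincubated 15 minutes at room temperature with substrate, antibody and pre-activated JNK3-containing HepG2 lysate. Reactions were started with 10 uM ATP and stopped with EDTA-containing bead buffer for AlphaScreen detection.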
On the technique in general: Alpha assays give light when donor and acceptor beads are brought close together.

Experiment [7] concerns the target 3',5'-cyclic-AMP phosphodiesterase 4B (Homo sapiens) (UniProt Q07343). As to the kind of experiment: qHTS Assay for Inhibitors of PDE-IV (AID 607; active means well fitted activation curve with a large enough effect in the main read-out, with a control signal flat, not every such curve was filed as active; further: % of control where 0% means no effect). Conditions: HEK293 ACTOne CNG channel cells, membrane potential fluorescence; series mostly up to 22.9 µM. The gist of the method: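 Live HEK293 cells with a modified cyclic nucleotide-gated (CNG) channel report intracellular cAMP via membrane-potential dye fluorescence (ex 535/em 590 nm). Endogenous PDE-IV was targeted. Compounds were tested at up to 22.9 uM final; RO 20-1724 100 uM served as control.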
(In general: Quantitative high-throughput screening tests each substance at several concentrations.)

The target in experiment [8] is Dual specificity protein kinase CLK4 (Homo sapiens) (UniProt Q9HAZ1). Description: qHTS Assay for Inhibitors of CDC-like Kinase 4 (Kinase-Glo Assay) (AID 1770). Further: nearly all actives have a fitted effect of over 65% in size. Further: potency means the concentration at half of the fitted maximal effect. The conditions noted are these: recombinant Clk4, Kinase-Glo ATP depletion luminescence; series mostly up to 66.7 µM. The gist of the method: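 Readout: Kinase-Glo luminescence from ATP left after a 4.5 h room-temperature reaction of 25 nM Clk4 with 100 uM RS peptide and 1 uM ATP (final). Buffer: 25 mM Tris pH 7.5, 10 mM MgCl2.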
Chain of Dual specificity protein kinase CLK4 (Homo sapiens) (Q9HAZ1 whole entry, looked up): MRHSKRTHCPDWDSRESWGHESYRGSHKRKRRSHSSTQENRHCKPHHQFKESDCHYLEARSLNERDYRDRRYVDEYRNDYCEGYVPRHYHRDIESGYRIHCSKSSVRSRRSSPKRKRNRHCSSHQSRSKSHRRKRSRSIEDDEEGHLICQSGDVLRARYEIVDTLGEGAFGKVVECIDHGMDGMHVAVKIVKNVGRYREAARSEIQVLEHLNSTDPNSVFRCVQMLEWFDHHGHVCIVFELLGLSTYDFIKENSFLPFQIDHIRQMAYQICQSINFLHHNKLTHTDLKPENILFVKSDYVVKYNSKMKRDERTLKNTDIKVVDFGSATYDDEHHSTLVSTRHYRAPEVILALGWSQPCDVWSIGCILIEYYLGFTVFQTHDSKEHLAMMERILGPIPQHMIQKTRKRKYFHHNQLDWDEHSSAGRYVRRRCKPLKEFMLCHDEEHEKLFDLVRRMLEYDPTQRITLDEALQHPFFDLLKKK

The target is the same in experiment [9]. As to the kind of experiment: qHTS Assay for Inhibitors of CDC-like Kinase 4 (ADP-Glo Assay) (AID 1771). Further: nearly all actives have a fitted effect of over 70% in size. Further: potency means the concentration at half of the fitted maximal effect. The conditions noted are these: recombinant CLK4, ADP-Glo luminescence; series mostly up to 80 µM. The gist of the method: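 Luminescence from ADP-Glo reports ADP produced by 25 nM Clk4 acting on 100 uM RS repeat peptide with 1 uM ATP over 1 hr at room temperature; residual ATP is depleted before ADP is converted to ATP for detection.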

The target is the same in experiment [10]. Description: qHTS Assay for Inhibitors of CDC-like Kinase 4 (ADP-FP Assay) (AID 1795). Further: nearly all actives have a fitted effect of over 60% in size. Further: potency means the concentration at half of the fitted maximal effect. The conditions noted are these: Transcreener ADP fluorescence polarization; series mostly up to 50 µM. In a few lines: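 FP readout: Orange Transcreener ADP2 tracer (4 nM) plus ADP antibody, read after 30 min at room temperature. Kinase step: 6.25 nM Clk4, 100 uM RS peptide, 1 uM ATP, pH 7.5, 1 h.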

The target in experiment [11] is Ubiquitin carboxyl-terminal hydrolase 1 (Homo sapiens) (UniProt O94782). Description: Inhibitors of USP1/UAF1: Pilot qHTS (AID 504865).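 Further: rhodamine fluorescence freed from ubiquitin-rhodamine substrate followed over time; top concentration of the series differs between compounds; on the % scale 0 is the no-effect control and ±100 the full control effect; nearly all actives have a fitted effect of over 35% in size.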 Conditions: purified USP1/UAF1, Ub-rhodamine cleavage fluorescence; series mostly up to 54.9 µM. The gist of the method: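 1nM USP1/UAF1 + cpd, 15 min RT; start w/ Ub-Rho 150nM final; kinetic FL 480/540 nm, 6 reads q60 s. Buffer 50mM HEPES pH 7.8, 0.5mM EDTA, 1mM TCEP, 0.01% Tween-20, 0.1 mg/ml BSA.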
Chain of Ubiquitin carboxyl-terminal hydrolase 1 (Homo sapiens) (O94782 whole entry, looked up): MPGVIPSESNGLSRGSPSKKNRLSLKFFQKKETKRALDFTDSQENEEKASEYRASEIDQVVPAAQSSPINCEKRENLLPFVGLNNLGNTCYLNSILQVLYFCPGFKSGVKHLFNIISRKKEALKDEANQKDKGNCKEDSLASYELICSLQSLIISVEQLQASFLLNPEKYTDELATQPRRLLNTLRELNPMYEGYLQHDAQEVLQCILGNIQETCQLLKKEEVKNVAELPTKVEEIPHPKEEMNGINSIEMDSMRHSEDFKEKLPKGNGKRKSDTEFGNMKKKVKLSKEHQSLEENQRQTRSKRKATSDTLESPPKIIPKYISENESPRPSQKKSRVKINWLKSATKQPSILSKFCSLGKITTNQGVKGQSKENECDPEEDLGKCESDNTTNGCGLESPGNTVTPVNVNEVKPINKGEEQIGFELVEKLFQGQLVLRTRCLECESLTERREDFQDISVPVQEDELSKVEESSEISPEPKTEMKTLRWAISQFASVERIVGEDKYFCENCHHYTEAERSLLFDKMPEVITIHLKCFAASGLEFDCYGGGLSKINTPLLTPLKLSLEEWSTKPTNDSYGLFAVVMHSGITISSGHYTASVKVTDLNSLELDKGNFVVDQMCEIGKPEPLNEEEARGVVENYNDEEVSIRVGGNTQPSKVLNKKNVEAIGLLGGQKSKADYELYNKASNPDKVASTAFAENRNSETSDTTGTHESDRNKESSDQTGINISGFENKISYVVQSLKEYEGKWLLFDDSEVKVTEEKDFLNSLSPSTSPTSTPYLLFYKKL

The nature of experiment [12]: Primary qHTS for small molecule stabilizers of the endoplasmic reticulum resident proteome: Secreted ER Calcium Modulated Protein (SERCaMP) assay (AID 1508630). Further: on the % scale 0 is the no-effect control and ±100 the full control effect. The conditions noted are these: SH-SY5Y GLuc-SERCaMP (Gaussia luciferase released on ER calcium loss) secretion, thapsigargin, luminescence; series mostly up to 38.4 µM. In a few lines:
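GLuc-SERCaMP-expressing SH-SY5Y cells, pretreated 16 h with compound, are challenged with thapsigargin to empty ER calcium stores; after 4 h, coelenterazine is added directly to the medium and luminescence is imaged.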

Experiment [13] is described as follows: AP1 Signaling Pathway (AID 357; active means well fitted curve in either direction with a large enough effect, not every such curve was filed as active). The conditions noted are these: ME-180 AP-1-bla reporter, EGF-induced, beta-lactamase ratio, 5 h; at 7.69 µM (top of the series) unless noted. The gist of the method:
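A ratiometric CCF4 readout (405 nm excitation; 460 and 530 nm emission) quantified AP-1-driven beta-lactamase in ME-180 cells after 5 h with compound and EC50 EGF; AC50 values were derived for activators and inhibitors.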

For experiment [14], the target named is Cytochrome P450 1A2 (Homo sapiens) (UniProt P05177). Description: p450-cyp1a2 (AID 410; calls by dose curve; further: potency means the concentration at half of the fitted maximal effect). The conditions noted are these: recombinant CYP1A2, luciferin-ME demethylation, luminescence; series mostly up to 57 µM. The gist of the method: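 Luminescent readout of luciferin formed from Luciferin-ME by human CYP1A2; data normalized against complete inhibition by 57 uM furafylline. Enzyme 20nM, substrate 100uM at Km, 100mM KPO4 buffer, 60 min reaction at room temperature.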
Chain of Cytochrome P450 1A2 (Homo sapiens) (P05177 whole entry, looked up): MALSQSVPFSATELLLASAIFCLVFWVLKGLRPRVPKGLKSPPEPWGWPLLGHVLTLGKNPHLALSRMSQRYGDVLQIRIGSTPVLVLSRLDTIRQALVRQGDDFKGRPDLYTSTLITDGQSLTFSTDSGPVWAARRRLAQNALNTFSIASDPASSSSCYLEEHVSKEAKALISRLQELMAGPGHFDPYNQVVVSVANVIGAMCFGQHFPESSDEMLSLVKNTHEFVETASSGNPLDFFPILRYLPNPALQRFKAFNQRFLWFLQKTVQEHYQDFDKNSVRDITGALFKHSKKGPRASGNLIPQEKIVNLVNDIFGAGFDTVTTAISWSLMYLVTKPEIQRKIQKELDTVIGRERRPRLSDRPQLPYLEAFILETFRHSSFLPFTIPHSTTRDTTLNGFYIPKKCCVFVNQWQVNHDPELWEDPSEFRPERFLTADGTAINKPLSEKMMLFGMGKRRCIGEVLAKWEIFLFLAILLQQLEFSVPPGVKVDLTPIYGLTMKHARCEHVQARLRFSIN

Experiment [15] is described as follows: qHTS Assay for Identification of Small Molecule Agonists for Hypoxia Response Element Signaling Pathway (AID 914; active means well fitted activation curve with a large enough effect in the signal ratio, with a control signal flat, not every such curve was filed as active; the % refers to the signal ratio; further: potency means the concentration at half of the fitted maximal effect; on activation: % of control where 0% means no effect). The conditions noted are these: ME-180 (cervical carcinoma) HRE-bla reporter, beta-lactamase ratio, CoCl2, 17 h; activation: stronger effect = higher value. In a few lines:
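Positive modulation of EC50 CoCl2-induced hypoxia response element signaling is measured in ME-180 cells with a beta-lactamase reporter. Compounds are titrated, incubation runs 17 hours, and %Activity derives from the blue/green ratio.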

Experiment [16] concerns the target Cytochrome P450 3A4 (Homo sapiens) (UniProt P08684). Description: qHTS Assay for Activators of Cytochrome P450 3A4 (AID 885). Further: nearly all actives have a fitted effect of over 65% in size. Conditions: recombinant CYP3A4, Luciferin-PPXE luminescence, 60 min; series mostly up to 57.1 µM. The gist of the method: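 Quantitative HTS format: compounds preincubated with 20nM human CYP3A4 and Luciferin-PPXE substrate at KM, reaction started by NADPH regeneration, stopped after 60 min, luciferase luminescence read 20 min later.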

Experiment [17] concerns the target Cytochrome P450 2D6 (Homo sapiens) (UniProt P10635). As to the kind of experiment: qHTS Assay for Inhibitors and Substrates of Cytochrome P450 2D6 (AID 891). Further: potency means the concentration at half of the fitted maximal effect; nearly all actives have a fitted effect of over 60% in size. The conditions noted are these: recombinant CYP2D6, luciferin-ME EGE luminescence; series mostly up to 57.1 µM. The gist of the method: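 Human CYP2D6 (5 nM) with 30 uM Luciferin-ME EGE (at Km) in 100 mM KPO4, compound preincubated 10 min, then NADPH regeneration system for 60 min at room temperature. Luciferin read by luminescence; normalized to 1.43 uM quinidine.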

Experiment [18] has as its target Cytochrome P450 2C19 (Homo sapiens) (UniProt P33261). Description: qHTS Assay for Inhibitors and Substrates of Cytochrome P450 2C19 (AID 899). Further: potency means the concentration at half of the fitted maximal effect; nearly all actives have a fitted effect of over 60% in size. Conditions: recombinant CYP2C19, luciferin-H EGE luminescence; series mostly up to 57.1 µM. In a few lines: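 Luminescence readout of luciferin formed from 10uM Luciferin-H EGE (KM level) by 5 nM CYP2C19 in 50mM KPO4. 60 min NADPH-driven reaction at 37C after 10 min compound preincubation; data scaled to 57uM ketoconazole inhibition.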

Chain of 3',5'-cyclic-AMP phosphodiesterase 4B (Homo sapiens) (Q07343 whole entry, looked up): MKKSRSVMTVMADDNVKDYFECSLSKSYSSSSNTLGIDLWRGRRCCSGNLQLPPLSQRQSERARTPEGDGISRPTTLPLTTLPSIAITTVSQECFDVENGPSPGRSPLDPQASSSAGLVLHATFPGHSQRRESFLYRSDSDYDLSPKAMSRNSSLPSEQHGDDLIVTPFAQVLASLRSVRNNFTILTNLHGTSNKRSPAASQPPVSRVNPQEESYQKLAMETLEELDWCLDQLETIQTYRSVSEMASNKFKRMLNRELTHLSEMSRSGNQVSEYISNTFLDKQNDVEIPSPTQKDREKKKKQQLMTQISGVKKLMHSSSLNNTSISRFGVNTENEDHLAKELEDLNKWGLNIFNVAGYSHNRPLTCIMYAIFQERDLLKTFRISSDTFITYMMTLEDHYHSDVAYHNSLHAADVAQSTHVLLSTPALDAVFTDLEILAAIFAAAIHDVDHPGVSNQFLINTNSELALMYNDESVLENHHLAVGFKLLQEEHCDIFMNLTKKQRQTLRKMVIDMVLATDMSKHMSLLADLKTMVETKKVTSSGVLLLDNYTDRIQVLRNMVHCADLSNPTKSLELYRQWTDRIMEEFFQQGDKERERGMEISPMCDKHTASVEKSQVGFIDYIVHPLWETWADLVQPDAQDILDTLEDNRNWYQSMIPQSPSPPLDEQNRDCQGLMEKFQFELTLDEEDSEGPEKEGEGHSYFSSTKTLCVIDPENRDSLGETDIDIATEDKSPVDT
Chain of Lysosomal acid glucosylceramidase (Homo sapiens) (P04062 whole entry, looked up): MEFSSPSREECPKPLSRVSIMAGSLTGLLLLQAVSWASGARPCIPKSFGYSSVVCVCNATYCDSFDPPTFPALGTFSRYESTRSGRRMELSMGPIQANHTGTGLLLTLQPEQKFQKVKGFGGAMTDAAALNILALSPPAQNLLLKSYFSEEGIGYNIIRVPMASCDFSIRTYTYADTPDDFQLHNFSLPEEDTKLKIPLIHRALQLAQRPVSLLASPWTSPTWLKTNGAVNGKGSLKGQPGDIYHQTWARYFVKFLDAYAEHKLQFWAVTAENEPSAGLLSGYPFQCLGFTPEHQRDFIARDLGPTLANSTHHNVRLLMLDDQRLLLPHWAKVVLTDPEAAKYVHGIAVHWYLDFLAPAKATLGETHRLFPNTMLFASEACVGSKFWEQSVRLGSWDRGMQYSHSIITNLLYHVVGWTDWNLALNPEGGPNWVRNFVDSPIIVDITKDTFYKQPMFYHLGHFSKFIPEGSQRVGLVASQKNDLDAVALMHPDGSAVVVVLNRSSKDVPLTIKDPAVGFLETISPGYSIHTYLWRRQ
Chain of Cytochrome P450 3A4 (Homo sapiens) (P08684 whole entry, looked up): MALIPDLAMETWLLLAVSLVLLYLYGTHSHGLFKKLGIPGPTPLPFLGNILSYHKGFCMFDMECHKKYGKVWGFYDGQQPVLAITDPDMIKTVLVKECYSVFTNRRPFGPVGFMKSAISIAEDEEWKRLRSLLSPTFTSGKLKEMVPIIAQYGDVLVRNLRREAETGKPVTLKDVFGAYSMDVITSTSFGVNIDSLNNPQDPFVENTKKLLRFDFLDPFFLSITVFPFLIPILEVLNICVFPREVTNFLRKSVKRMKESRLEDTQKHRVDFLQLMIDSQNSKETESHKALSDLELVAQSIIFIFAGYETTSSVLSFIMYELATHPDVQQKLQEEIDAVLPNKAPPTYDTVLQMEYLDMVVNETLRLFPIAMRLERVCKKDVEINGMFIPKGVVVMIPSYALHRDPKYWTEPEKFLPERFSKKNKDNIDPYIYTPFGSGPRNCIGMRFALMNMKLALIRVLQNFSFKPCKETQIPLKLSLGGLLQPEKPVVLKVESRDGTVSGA
Chain of Cytochrome P450 2C19 (Homo sapiens) (P33261 whole entry, looked up): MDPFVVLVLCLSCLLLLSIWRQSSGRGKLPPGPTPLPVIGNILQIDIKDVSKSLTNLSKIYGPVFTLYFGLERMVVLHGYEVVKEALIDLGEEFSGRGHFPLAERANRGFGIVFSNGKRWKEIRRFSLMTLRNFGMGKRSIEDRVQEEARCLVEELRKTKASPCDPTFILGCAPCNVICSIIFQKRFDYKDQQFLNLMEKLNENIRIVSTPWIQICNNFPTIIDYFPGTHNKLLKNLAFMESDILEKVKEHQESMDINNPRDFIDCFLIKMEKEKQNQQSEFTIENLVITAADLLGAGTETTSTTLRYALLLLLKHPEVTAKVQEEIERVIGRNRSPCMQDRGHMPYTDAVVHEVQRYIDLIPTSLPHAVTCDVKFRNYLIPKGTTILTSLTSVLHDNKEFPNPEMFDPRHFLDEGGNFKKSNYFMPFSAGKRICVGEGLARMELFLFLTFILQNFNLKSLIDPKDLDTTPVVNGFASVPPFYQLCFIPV

As to `CS(=O)(=O)Nc1cccc(-c2nccc(NCc3cccs3)n2)c1`, the Potency was over 11.4 µM in [1]; over 46 µM in [4]; over 46 µM in [5]; 28.2 µM (active) in experiment [8]; 35.5 µM (active) in [9]. Further, in experiment [2], the activity change, negative = inhibition is 14.7%. Also, the activity, negative = inhibition in experiment [3] was -12.9%. Also, the Potency entry in experiment [6], in experiment [7], in experiment [10] and in [11] was “inactive” throughout. The result in experiment [12] was inactive.

For the molecule `CCNc1ncc2nc(-c3ccc(F)cc3)c(=O)n(C)c2n1`, the activity change, negative = inhibition is -8.75% in [13] and -26% in experiment [2]. Further, the Potency was 501 nM (active) in [14], over 9.22 µM in experiment [4] and over 46 µM in experiment [5]. Also, in experiment [3], the activity, negative = inhibition is -0.235%. For the same molecule, the Potency result in [6], in [7], in experiment [8], in experiment [9], in [10] and in experiment [11] was “inactive” each time. In addition, the outcome in experiment [12] was inactive.

With `O=c1c(-c2cc(F)cc(F)c2)nc2cnc(N3CCOCC3)nc2n1Cc1ccc(F)cc1`, the Potency in experiment [1] was over 11.4 µM; in experiment [4], over 9.22 µM; in [5], over 46 µM; in experiment [15], 3.16 µM (active). The Potency entry in [6], in [7], in [8], in [9], in experiment [10] and in experiment [11] was “inactive” each time. Also, the outcome in experiment [12] was inactive.

As for `COc1cccc(-c2nccc(N(C)Cc3ccco3)n2)c1`, the activity change, negative = inhibition in [13] is -11.4%; in [2] it was -1.32%. Moreover, the Potency in experiment [14] was 631 nM (active); in experiment [4], over 46 µM; in experiment [5], over 46 µM; in [17] it was 1.26 µM (active); in [18], 5.01 µM (active); in [8], 8.91 µM (active). The values for the Potency in [9] and in [10] were 8.91 µM (active) and 7.94 µM (active), respectively. For the same molecule, the activity, negative = inhibition in [3] is -2.39%. For the same molecule, the Potency result in experiment [6], in [7] and in [16] was “inactive” throughout. For the same molecule, the activation in experiment [15] was -11.6%. The outcome in experiment [12] was inactive.

On to `c1nc(N2CCOCC2)c2cc(-c3ccoc3)ccc2n1`, for which the Potency was over 11.4 µM in experiment [1]; over 46 µM in experiment [4]; over 46 µM in [5]; 0.224 µM (active) in experiment [8]; 0.631 µM (active) in experiment [9]; 0.178 µM (active) in experiment [10]. Besides, in experiment [2], the activity change, negative = inhibition is 17.9%. For the same molecule, the activity, negative = inhibition in [3] was -19.4%. The Potency entry in experiment [6] and in experiment [11] was “inactive” throughout. Besides, the outcome in [12] was inactive.

`O=c1c(-c2cccs2)nc2cncnc2n1Cc1ccc(F)cc1`: the figures for the activity change, negative = inhibition in [13] and in experiment [2] were -19.2% and -15.7%, respectively. For the same molecule, the Potency is 2510 nM (active) in [14], over 9.22 µM in experiment [4], over 46 µM in experiment [5] and 7.94 µM (active) in experiment [18]. The activity, negative = inhibition in experiment [3] was -3.58%. Moreover, the Potency entry in [6], in [7], in experiment [16], in experiment [8], in [9] and in experiment [10] was “inactive” throughout. Besides, the Potency entry in experiment [11] is “inactive”. Also, the result in [12] was inactive.
